The record followed here is PubChem BioAssay (EPA / NIEHS).

Records with an inconclusive call do not appear. Activity calls are given as the source filed them. The calls were made as follows: active = hit-call score of the fitted dose curve at least 0.9, where 1 is the maximum; inconclusive = response in the unintended direction; inactive = score below 0.9.

The nature of test [1]: ATG_XTT_Cytotoxicity: Cytotoxicity Assessment in the Attagene TRANS-FACTORIAL HepG2 Assay (AID 2283584).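 As to AC50: XTT signal for cell number as viability in transfected HepG2 cells; cells exposed to compound for 24 h before reading; active means loss of viability signal versus DMSO baseline.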 A digest of the protocol: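 24 h chemical exposure of reporter-transfected HepG2; XTT signal loss vs DMSO indicates cytotoxicity.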
Test [2] in a line: TOX21_p53_BLA_p2_viability: Viability Assessment in the Tox21 HCT-116 p53 Agonism Beta-lactamase Assay, Phase 2 (AID 2283591).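 Also: compound exposure lasted 16 h at 37 °C; actives lower the ATP signal meaning cytotoxicity.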 The method in brief: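 HCT116 p53-bla cells, 4000/well, dosed after 5 h plating (217-fold dilution of DMSO stocks) and incubated 16 h at 37C. Viability taken as cellular ATP by CellTiter-Glo luminescence after 30 min RT; signal loss marks cytotoxicity.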

Test [3] addresses Cellular tumor antigen p53 (Homo sapiens) (UniProt P04637). In words: TOX21_p53_BLA_p2_ratio: Tox21 HCT-116 p53 Agonism Beta-lactamase Assay, Ratio, Phase 2 (AID 2283592). The method in brief: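 DMSO-normalized, positive-direction endpoint derived from the 460 nm/530 nm FRET ratio in HCT116 p53 beta-lactamase reporter cells exposed 16 h at 37C and loaded with CCF4-AM for 2 h.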

Test [4] can be described thus: TOX21_p53_BLA_p3_viability: Viability Assessment in the Tox21 HCT-116 p53 Agonism Beta-lactamase Assay, Phase 3 (AID 2283593).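 Also: cells exposed to compound for 16 h before reading.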 The method in brief:
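HCT116 cells, 4000/well, dosed 5 h after plating by pin transfer (217-fold dilution from DMSO stock) and incubated 16 h at 37C, 5% CO2. Viability read as ATP luminescence with CellTiter-Glo after 30 min at room temperature.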

In test [5] the target is Cellular tumor antigen p53 (Homo sapiens) (UniProt P04637). Nature of the test: TOX21_p53_BLA_p3_ratio: Tox21 HCT-116 p53 Agonism Beta-lactamase Assay, Ratio, Phase 3 (AID 2283596). A digest of the protocol: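 Cells were seeded at 4000/well, rested 5 h at 37C, then dosed with DMSO compound solutions (217-fold dilution) for 16 h. CCF4-AM substrate was loaded for 2 h at room temperature, and the 460/530 nm emission ratio was fitted for gain of signal versus DMSO.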
Cellular tumor antigen p53 (Homo sapiens), sequence (P04637 whole entry, looked up): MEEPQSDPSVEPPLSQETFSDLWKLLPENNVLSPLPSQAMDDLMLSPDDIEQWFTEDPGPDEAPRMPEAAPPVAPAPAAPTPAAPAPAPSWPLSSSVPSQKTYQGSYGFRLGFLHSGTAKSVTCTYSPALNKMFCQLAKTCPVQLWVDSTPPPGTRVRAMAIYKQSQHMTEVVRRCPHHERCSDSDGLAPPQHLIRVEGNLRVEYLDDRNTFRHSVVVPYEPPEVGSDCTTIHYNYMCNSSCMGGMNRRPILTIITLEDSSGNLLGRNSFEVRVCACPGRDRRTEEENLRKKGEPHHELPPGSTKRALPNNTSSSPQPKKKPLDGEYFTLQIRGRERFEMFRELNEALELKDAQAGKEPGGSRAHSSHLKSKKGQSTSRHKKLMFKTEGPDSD

On to `N#CS`, for which the call in test [1], in test [2], in test [3], in test [4] and in test [5] was inactive.
On to `COC(=O)c1cc(Oc2ccc(Cl)cc2Cl)ccc1[N+](=O)[O-]`, for which the call in test [1], in test [2], in test [3], in test [4] and in test [5] was inactive.
With `CN(N=O)C(N)=O`, the outcome in test [1], in test [2], in test [3], in test [4] and in test [5] was inactive.
Turning to `N#CCCC(Br)(C#N)CBr` (stereo not given), the molecule was classed as inactive in test [1], in test [2], in test [3] and in test [4]. Further, the AC50 – broadly, the midpoint of the concentration-response curve, whichever way the signal moves – in test [5] was 70.8 µM (active).
As for `Cc1cccc(C)c1NC(=O)CN1CCCC1=O`, the outcome in test [1], in test [2], in test [3], in test [4] and in test [5] was inactive.
As to `Cc1cc(-c2cc(C)c(N)c(C)c2)cc(C)c1N`, the molecule was called inactive in test [1], in test [2], in test [3], in test [4] and in test [5].
For the molecule `CCOP(=O)(OCC)OC(=CCl)c1ccc(Cl)cc1Cl`, the call in test [1], in test [2], in test [3], in test [4] and in test [5] was inactive.
For the molecule `[F][Sn]([c]1ccccc1)([c]1ccccc1)[c]1ccccc1`, the AC50 is 1.35 µM (active) in test [1]; 1.6 µM (active) in test [2]; 10.1 µM (active) in test [3]; 13.3 µM (active) in test [4]; 13.5 µM (active) in test [5].
As for `COC(=O)Nc1cccc(OC(=O)Nc2cccc(C)c2)c1`, the result in test [1], in test [2], in test [3], in test [4] and in test [5] was inactive.
For `O=C(NC(=O)c1c(F)cccc1F)Nc1cc(Cl)c(Oc2ncc(C(F)(F)F)cc2Cl)c(Cl)c1`, the result in test [1], in test [2], in test [4] and in test [5] was inactive. Also, in test [3], the AC50 was 6.18 µM (active).
With `C=CC(=O)OCC(COC(=O)C=C)(COC(=O)C=C)COC(=O)C=C`, the AC50 in test [1] was 73.8 µM (active); in test [2], 16.6 µM (active); in test [4], 57.9 µM (active). In addition, the outcome in test [3] and in test [5] was inactive.
On to `O=C(CCl)Nc1ccccc1`, for which the outcome in test [1], in test [2], in test [3], in test [4] and in test [5] was inactive.
